Experimental data as given in PubChem BioAssay (EPA / NIEHS).
Activity calls are given as the source filed them. How the source made its calls: active means hit-call score of the fitted dose curve at least 0.9, where 1 is the maximum; inactive means score below 0.9.

Tests used:
Settings in all cases: mRNA level, 48 h; actives raise or lower the signal
[1] = read-out: Cytochrome P450 (CYP1A2), CYP1A2 (gene 1544); test: LTEA_HepaRG_CYP1A2: Life Technologies and Expression Analysis (LTEA) Assay for Cytochrome P450 (CYP1A2) using HepaRG (AID 2283479);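 on AC50: TaqMan qRT-PCR transcript level normalized to ACTB GAPDH and POLR2A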
Outline: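 CYP1A2 transcript measured by TaqMan qRT-PCR against three housekeeping genes after 48-hour chemical exposure of HepaRG cells. Eight-point half-log series topping at 100 uM in 0.5% DMSO, duplicates; gain or loss fitted relative to vehicle.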

[2] = read-out: cysteine-aspartic acid protease (CASP8), CASP8 (gene 841); test: LTEA_HepaRG_CASP8: Life Technologies and Expression Analysis (LTEA) Assay for cysteine-aspartic acid protease (CASP8) using HepaRG (AID 2283480)
Outline: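 HepaRG, 48 h exposure, duplicate wells; 8 conc, half-log from 100 uM, 0.5% DMSO. Serum-free induction medium. CASP8 mRNA by TaqMan qRT-PCR, norm. ACTB/GAPDH/POLR2A; gain/loss fitted vs DMSO.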

[3] = read-out: Cytochrome P450 (CYP2B6), CYP2B6 (gene 1555); test: LTEA_HepaRG_CYP2B6: Life Technologies and Expression Analysis (LTEA) Assay for Cytochrome P450 (CYP2B6) using HepaRG (AID 2283481)
Outline: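 CYP2B6 transcript level quantified by qRT-PCR against three housekeeping genes, fitted bidirectionally relative to DMSO. HepaRG cultures received chemicals for 48 h, 8-point half-log series from 100 uM in 0.5% DMSO, duplicate wells, serum-free induction medium.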

[4] = read-out: Cytochrome P450 2C19 (Homo sapiens) (UniProt P33261); test: LTEA_HepaRG_CYP2C19: Life Technologies and Expression Analysis (LTEA) Assay for CYP2C19 using HepaRG (AID 2283482)
Outline: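 CYP2C19 transcript levels by qRT-PCR, normalized to three housekeeping genes, in HepaRG cells after 48 h chemical exposure. Eight-point half-log series topping at 100 uM, 0.5% DMSO vehicle. Increases and decreases both fitted against DMSO.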

CYP2C8 (gene 1558) = test: LTEA_HepaRG_CYP2C8: Life Technologies and Expression Analysis (LTEA) Assay for CYP2C8 using HepaRG (AID 2283483)
Outline: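 CYP2C8 mRNA induction or loss, by qRT-PCR normalized to ACTB/GAPDH/POLR2A, is read in HepaRG cells after 48 h treatment. Concentrations run from 100 uM down in half-log dilutions, with 0.5% DMSO as vehicle and baseline.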

CYP2E1 (gene 1571) = test: LTEA_HepaRG_CYP2E1: Life Technologies and Expression Analysis (LTEA) Assay for CYP2E1 using HepaRG (AID 2283485)
Outline: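 Differentiated HepaRG cells were treated in duplicate for 48 h with chemicals in 0.5% DMSO, from 100 uM downward in half-log dilutions. RNA was then analysed by qRT-PCR for CYP2E1 induction or loss.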

CYP4A11 (gene 1579) = test: LTEA_HepaRG_CYP4A11: Life Technologies and Expression Analysis (LTEA) Assay for CYP4A11 using HepaRG (AID 2283486)
Outline: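 Readout is CYP4A11 transcript level by qRT-PCR, normalized to three housekeeping genes and fitted bidirectionally against 0.5% DMSO. Human HepaRG cells were treated 48 h, in duplicate, with an 8-point half-log series topping at 100 uM.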

[5] = read-out: Cytochrome P450 3A4 (Homo sapiens) (UniProt P08684); test: LTEA_HepaRG_CYP3A4: Life Technologies and Expression Analysis (LTEA) Assay for CYP3A4 using HepaRG (AID 2283487)
Outline: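 HepaRG, 48 h exposure, 8-pt CRC from 100 uM (half-log), 0.5% DMSO, duplicates; serum-free induction medium. Readout: CYP3A4 mRNA, qRT-PCR, ACTB/GAPDH/POLR2A normalization. Bidirectional fit vs DMSO.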

[6] = read-out: DNA damage-inducible transcript 3 (DDIT3), DDIT3 (gene 1649); test: LTEA_HepaRG_DDIT3: Life Technologies and Expression Analysis (LTEA) Assay for DNA damage-inducible transcript 3 (DDIT3) using HepaRG (AID 2283488)
Outline: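 Changes in DDIT3 transcript, in either direction relative to 0.5% DMSO vehicle, were quantified by TaqMan qRT-PCR after 48 h chemical exposure of HepaRG cells at 8 concentrations, maximum 100 uM.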

[7] = read-out: Pro-epidermal growth factor (Homo sapiens) (UniProt P01133); test: LTEA_HepaRG_EGF: Life Technologies and Expression Analysis (LTEA) Assay for Epidermal growth factor (EGF) using HepaRG (AID 2283489)
Outline: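 EGF transcript measured by Fluidigm TaqMan qRT-PCR with three housekeeping genes for normalization, 48 h after dosing HepaRG cultures in duplicate (top 100 uM, half-log steps, 0.5% DMSO vehicle). Gain or loss relative to DMSO fitted.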

[8] = read-out: Early growth response protein 1 (EGR1) transcription factor, EGR1 (gene 1958); test: LTEA_HepaRG_EGR1: Life Technologies and Expression Analysis (LTEA) Assay for Early growth response protein 1 (EGR1) transcription factor using HepaRG (AID 2283490)
Outline: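 Read-out is EGR1 mRNA level by qRT-PCR, normalized to three housekeeping genes and analysed for gain or loss of signal against 0.5% DMSO. Source cells: human HepaRG, treated 48 h at up to 100 uM in half-log dilutions.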

[9] = read-out: Ezrin (EZR), EZR (gene 7430); test: LTEA_HepaRG_EZR: Life Technologies and Expression Analysis (LTEA) Assay for Ezrin (EZR) using HepaRG (AID 2283491)
Outline: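 Read-out is EZR transcript level by qRT-PCR, normalized to three housekeeping genes and fitted bidirectionally against the DMSO control. Human HepaRG cells received test chemicals for 48 h at eight half-log concentrations up to 100 uM in 0.5% DMSO.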

CYP3A5 (gene 1577) = test: LTEA_HepaRG_CYP3A5: Life Technologies and Expression Analysis (LTEA) Assay for CYP3A5 using HepaRG (AID 2283493)
Outline: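 mRNA induction or loss of CYP3A5 assessed in HepaRG after 48 h dosing, 100 uM top concentration, duplicate wells; TaqMan qRT-PCR with ACTB, GAPDH, POLR2A normalization; 0.5% DMSO as negative control.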

[10] = read-out: Fatty Acid-Binding Protein 1 (FABP1), FABP1 (gene 2168); test: LTEA_HepaRG_FABP1: Life Technologies and Expression Analysis (LTEA) Assay for Fatty Acid-Binding Protein 1 (FABP1) using HepaRG (AID 2283494)
Outline: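 HepaRG, 48 h post-plating switched to serum-free induction medium, then dosed 48 h (duplicate, 8 pts, ≤100 uM, 0.5% DMSO). RNA → Fluidigm TaqMan qRT-PCR, FABP1 normed to ACTB/GAPDH/POLR2A. Bidirectional curve fit vs DMSO.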

[11] = read-out: Cytochrome P450 4A22 (Homo sapiens) (UniProt Q5TCH4); test: LTEA_HepaRG_CYP4A22: Life Technologies and Expression Analysis (LTEA) Assay for Cytochrome P450 4A22 (CYP4A22) using HepaRG (AID 2283495)
Outline: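 Gene expression measured by qRT-PCR against three housekeeping genes (ACTB, GAPDH, POLR2A), with gain or loss fitted relative to 0.5% DMSO vehicle. HepaRG cultures received 48 h chemical treatment, top concentration 100 uM, half-log steps, duplicate wells.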

[12] = read-out: Cytochrome P450 7A1 (Homo sapiens) (UniProt P22680); test: LTEA_HepaRG_CYP7A1: Life Technologies and Expression Analysis (LTEA) Assay for Cytochrome P450 7A1 (CYP7A1) using HepaRG (AID 2283496)
Outline: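 Gene expression endpoint in human HepaRG liver cells treated for 48 h with test chemicals (up to 100 uM, 0.5% DMSO). Values come from bidirectional concentration-response fitting versus DMSO.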

[13] = read-out: Glutathione S-Transferase (GSTA2), GSTA2 (gene 2939); test: LTEA_HepaRG_GSTA2: Life Technologies and Expression Analysis (LTEA) Assay for Glutathione S-Transferase (GSTA2) using HepaRG (AID 2283497)
Outline: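 HepaRG, 48 h dosing, 8-pt half-log CRC from 100 uM, 0.5% DMSO vehicle, n=2; RNA → Fluidigm TaqMan qRT-PCR; GSTA2 vs ACTB/GAPDH/POLR2A; gain/loss fit vs DMSO.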

[14] = read-out: Glutamate-cysteine ligase catalytic (GCLC), GCLC (gene 2729); test: LTEA_HepaRG_GCLC: Life Technologies and Expression Analysis (LTEA) Assay for Glutamate-cysteine ligase catalytic (GCLC) using HepaRG (AID 2283498)
Outline: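 Read-out is GCLC transcript level by Fluidigm-based TaqMan qRT-PCR, normalized to three housekeeping genes and fitted in both directions relative to 0.5% DMSO. Human HepaRG cells received chemicals for 48 h, up to 100 uM.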

CYP2C9 (gene 1559) = test: LTEA_HepaRG_CYP2C9: Life Technologies and Expression Analysis (LTEA) Assay for CYP2C9 using HepaRG (AID 2283484)
Outline: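 Cells plated 48 h, switched to serum-free induction medium, then treated in duplicate for 48 h at eight concentrations (max 100 uM, 0.5% DMSO). RNA then analysed by qRT-PCR for CYP2C9; curves fitted in both directions relative to DMSO.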

[15] = read-out: Cytochrome P450 3A7 (Homo sapiens) (UniProt P24462); test: LTEA_HepaRG_CYP3A7: Life Technologies and Expression Analysis (LTEA) Assay for CYP3A7 using HepaRG (AID 2283492)
Outline: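 CYP3A7 transcript measured by qRT-PCR (ACTB, GAPDH, POLR2A normalization) after 48 h chemical exposure of HepaRG cells in duplicate. Eight half-log concentrations, maximum 100 uM, 0.5% DMSO vehicle; bidirectional curve fitting against DMSO baseline.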

Measured: AC50

Sequence of Cytochrome P450 3A4 (Homo sapiens) (P08684 whole entry, looked up): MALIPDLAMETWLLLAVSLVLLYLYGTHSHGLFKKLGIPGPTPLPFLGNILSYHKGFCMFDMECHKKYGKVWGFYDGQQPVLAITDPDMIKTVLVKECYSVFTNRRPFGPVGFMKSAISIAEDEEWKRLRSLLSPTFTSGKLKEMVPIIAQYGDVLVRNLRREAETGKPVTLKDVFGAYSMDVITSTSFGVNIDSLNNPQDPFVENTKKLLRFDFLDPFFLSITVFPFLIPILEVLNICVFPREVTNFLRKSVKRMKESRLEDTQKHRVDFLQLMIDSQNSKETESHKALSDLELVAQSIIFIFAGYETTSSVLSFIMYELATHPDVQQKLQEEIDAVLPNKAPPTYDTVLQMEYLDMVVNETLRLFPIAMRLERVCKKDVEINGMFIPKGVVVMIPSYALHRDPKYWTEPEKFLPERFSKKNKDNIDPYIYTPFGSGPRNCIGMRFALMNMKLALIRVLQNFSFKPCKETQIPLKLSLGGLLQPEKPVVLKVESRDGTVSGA
Sequence of Cytochrome P450 2C19 (Homo sapiens) (P33261 whole entry, looked up): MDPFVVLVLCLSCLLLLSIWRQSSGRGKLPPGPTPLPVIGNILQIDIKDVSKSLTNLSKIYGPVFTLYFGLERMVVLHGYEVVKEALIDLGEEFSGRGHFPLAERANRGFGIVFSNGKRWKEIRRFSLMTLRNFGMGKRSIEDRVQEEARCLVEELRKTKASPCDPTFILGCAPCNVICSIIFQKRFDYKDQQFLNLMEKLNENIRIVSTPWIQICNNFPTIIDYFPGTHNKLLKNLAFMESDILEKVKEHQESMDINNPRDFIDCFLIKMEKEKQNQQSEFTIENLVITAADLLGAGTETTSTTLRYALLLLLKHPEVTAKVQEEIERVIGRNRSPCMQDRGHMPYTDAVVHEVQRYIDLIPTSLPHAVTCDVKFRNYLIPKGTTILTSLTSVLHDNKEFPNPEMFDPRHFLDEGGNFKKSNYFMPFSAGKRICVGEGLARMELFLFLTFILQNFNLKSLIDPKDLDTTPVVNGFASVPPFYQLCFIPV
Sequence of Cytochrome P450 3A7 (Homo sapiens) (P24462 whole entry, looked up): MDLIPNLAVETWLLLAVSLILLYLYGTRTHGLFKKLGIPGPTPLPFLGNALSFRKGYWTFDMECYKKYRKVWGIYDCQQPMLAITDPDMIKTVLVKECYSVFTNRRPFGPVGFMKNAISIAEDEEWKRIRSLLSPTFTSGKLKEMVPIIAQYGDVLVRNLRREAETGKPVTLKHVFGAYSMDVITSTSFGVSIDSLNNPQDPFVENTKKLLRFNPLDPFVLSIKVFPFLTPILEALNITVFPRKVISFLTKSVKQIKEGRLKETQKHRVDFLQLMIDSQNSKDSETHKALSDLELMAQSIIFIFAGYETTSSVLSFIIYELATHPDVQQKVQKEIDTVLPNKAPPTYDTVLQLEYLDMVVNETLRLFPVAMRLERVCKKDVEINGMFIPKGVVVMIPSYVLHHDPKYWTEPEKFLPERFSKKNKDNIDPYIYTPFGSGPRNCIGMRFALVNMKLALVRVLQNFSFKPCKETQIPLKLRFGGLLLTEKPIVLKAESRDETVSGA

CC1=CC(=O)CC(C)(C)C1
not listed: CYP2C9 (gene 1559) | [15]
inactive: all other assays above

Fc1ccccc1[C@@H](F)COC1CCC(Nc2ncnc3[nH]ncc23)CC1 (stereo not given in full)
inactive: [2] | CYP2C8 (gene 1558) | [9] | CYP3A5 (gene 1577)
active: [1] 29.1 µM | [3] 30.9 µM | [4] 67.9 µM | CYP2C9 (gene 1559) 37.7 µM | CYP4A11 (gene 1579) 40.1 µM | [5] 35.6 µM | [6] 28.9 µM | [8] 14.3 µM | [15] 83.1 µM | [10] 64 µM | [11] 23 µM | [12] 77.1 µM | [13] 37.5 µM | [14] 50 µM

Nc1ccc(Nc2ccccc2)cc1
active: [1] 4.54 µM | [3] 33.7 µM | CYP2E1 (gene 1571) 71.2 µM | [15] 62.7 µM | [10] 50 µM | [12] 50 µM
not listed: CYP2C9 (gene 1559)
inactive: all other assays above

Cc1ccc(S(=O)(=O)O)cc1C
not listed: CYP2E1 (gene 1571) | [7] | [10] | [15]
inactive: all other assays above

COCCOc1cc2cc(C(=O)NC3CCN(C(C)C)CC3)n(CC(=O)Nc3ccc(Cl)cn3)c2cn1
inactive: [2] | [6] | [8] | [9] | [14]
active: [1] 2.12 µM | [3] 70.6 µM | [4] 66.8 µM | CYP2C8 (gene 1558) 61.8 µM | CYP2E1 (gene 1571) 52.6 µM | CYP4A11 (gene 1579) 69.7 µM | [5] 45 µM | [15] 72 µM | CYP3A5 (gene 1577) 15.9 µM | [11] 76.7 µM | [12] 41.2 µM | [13] 45 µM

CC[C@H]1OC(=O)[C@H](C)[C@@H](O[C@H]2C[C@@](C)(OC)[C@@H](O)[C@H](C)O2)[C@H](C)[C@@H](O[C@@H]2O[C@H](C)C[C@H](N(C)C)[C@H]2O)[C@](C)(O)C[C@@H](C)C(=O)[C@H](C)[C@@H](O)[C@]1(C)O
active: [1] 59.1 µM | [3] 5.59 µM | [5] 19.6 µM | [15] 13.9 µM
not listed: CYP2E1 (gene 1571) | [7] | [10]
inactive: all other assays above

CN(C)c1ccc(N=NS(=O)(=O)O)cc1
active: [1] 13.8 µM | CYP2C8 (gene 1558) 2.62 µM | [11] 9.92 µM | [12] 2.51 µM
not listed: CYP2E1 (gene 1571) | [7] | CYP3A5 (gene 1577) | [10] | [15]
inactive: all other assays above
